{"source": "PubChem BioAssay (Tox21)", "note": "Activity calls are given as the source filed them. A call without a number means that no potency is given here. Calls come from the whole dose curve; as a rule, active = well fitted activation curve with a large enough effect in the repeat runs; inconclusive = weak or mixed curves; inactive = flat fitted curve, though single readings scatter."}
{"assay": "A CellTox Green Cytotoxicity Assay to monitor cytotoxicity in HEK293 cells - 0 hour (AID 1224869); note: nearly all actives have a fitted effect of over 50% in size", "conditions": "CellTox Green fluorescence; series mostly up to 76.8 µM", "description": "National Center for Advancing Translational Sciences [NCATS]\nNIH Chemical Genomics Center [NCGC]\nU.S. Environmental Protection Agency [EPA]\nNational Institutes of Environmental Health Sciences [NIEHS]\nNational Toxicology Program [NTP]\nCell-based models are critical for drug discovery. Determining the natural cytotoxic effects resulting from test compounds is an essential research activity. A CellTox Green Cytotoxicity Assay to monitor cytotoxicity in real time of continues cell culture during 40 hours of the compound treatment was used to screen Tox21 10K library compounds in Hek293 cells. CellTox Green Cytotoxicity Assay is a nonlytic, homogeneous, biofluorescent method to measure cytotoxicity in cell culture after experimental manipulation. The assay system uses a proprietary asymmetric cyanine dye that is excluded from viable cells but preferentially stains the dead cell's DNA. […] Viable cells produce no appreciable increases in fluorescence. Therefore, the fluorescence signal produced by the binding interaction with dead cell DNA is proportional to cytotoxicity.\nThe mixture of Hek293 cell suspension and reagents were dispensed at 600cells/6 ul/well in 1536-well tissue culture treated black solid bottom plates using a Multidrop dispenser. After the assay plates were incubated at a 37 C/5% CO2 incubator for 5 hours, 23 nL of compounds dissolved in DMSO, positive and negative controls was transferred to the assay plate by a pintool work station. The plates were incubated at 37 C for 40 hours. The fluorescence intensity were measured at 0h, 8h, 16h, 24h, 32h and 40h time points using ViewLux plate reader during compound treatment."}
{"compound": "CCCCOCCOP(=O)(OCCOCCCC)OCCOCCCC", "Potency": "inactive"}
{"compound": "CCN(CC)C(=O)SCc1ccc(Cl)cc1", "Potency": "inactive"}
{"compound": "Brc1ccc(Oc2cc(Br)c(Br)cc2Br)c(Br)c1", "Potency": "inactive"}
{"compound": "COc1ccc(C=O)cc1", "Potency": "inactive"}
{"compound": "Cc1cc(C)cc(C)c1", "Potency": "inactive"}
{"compound": "CCOC(=O)C(C)OC(=O)c1cc(Oc2ccc(C(F)(F)F)cc2Cl)ccc1[N+](=O)[O-]", "note": "(stereo not given)", "Potency": "inactive"}
{"compound": "Cc1ccccc1[N+](=O)[O-]", "Potency": "inactive"}
{"compound": "CCCCNC(=O)n1c(NC(=O)OC)nc2ccccc21", "Potency": "inactive"}
{"compound": "N[C@@H](Cc1ccc(N(CCCl)CCCl)cc1)C(=O)O", "Potency": "inactive"}
{"compound": "CCOCN(C(=O)CCl)c1c(C)cccc1CC", "Potency": "inactive"}
{"compound": "O=P(O)(O)CCCl", "Potency": "inactive"}
{"compound": "CC(C)(c1cc(Cl)c(O)c(Cl)c1)c1cc(Cl)c(O)c(Cl)c1", "Potency": "inactive"}
{"compound": "Nn1cnnc1", "Potency": "inactive"}
{"compound": "c1ccc(N=Nc2ccccc2)cc1", "Potency": "inactive"}
{"compound": "CCCCCCCCC(=O)NCc1ccc(O)c(OC)c1", "Potency": "inactive"}
{"compound": "c1ccc(-c2cccc(-c3ccccc3)c2)cc1", "Potency": "inactive"}
{"compound": "S=C1NCCN1", "Potency": "inactive"}
{"compound": "COP(=S)(OC)Oc1cc(Cl)c(Cl)cc1Cl", "Potency": "inactive"}
{"compound": "Oc1ccc(-c2ccccc2)cc1", "Potency": "inactive"}
{"compound": "Nc1ccc(-c2ccccc2)cc1", "Potency": "inactive"}
{"compound": "Oc1cc(Cl)c(Cl)cc1Cl", "Potency": "inactive"}
{"compound": "C=CC(=O)OCCO", "Potency": "inactive"}
{"compound": "CCCCCc1cc(O)cc(O)c1", "Potency": "inactive"}
{"compound": "CC(C)NC(C)C", "Potency": "inactive"}
{"compound": "CCC(C)c1cc([N+](=O)[O-])cc([N+](=O)[O-])c1O", "note": "(stereo not given)", "Potency": "inactive"}
{"compound": "CCOc1cc(C=O)ccc1O", "Potency": "inactive"}
{"compound": "O=C(O)C(F)(F)C(F)(F)C(F)(F)C(F)(F)C(F)(F)C(F)(F)C(F)(F)F", "Potency": "inactive"}
{"compound": "CCCCC(CC)COC(=O)c1ccc(C(=O)OCC(CC)CCCC)c(C(=O)OCC(CC)CCCC)c1", "note": "(stereo not given)", "Potency": "inactive"}
{"compound": "COC(=O)c1sccc1S(=O)(=O)NC(=O)Nc1nc(C)nc(OC)n1", "Potency": "inactive"}
{"compound": "C=CCc1ccc2c(c1)OCO2", "Potency": "inactive"}
{"compound": "O=Cc1ccco1", "Potency": "inactive"}
{"compound": "CC(C)C(=O)OCC(C)(C)C(OC(=O)C(C)C)C(C)C", "note": "(stereo not given)", "Potency": "inactive"}
{"compound": "O=[N+]([O-])c1ccc(O)c([N+](=O)[O-])c1", "Potency": "inactive"}
{"compound": "CCCCN(CC)c1c([N+](=O)[O-])cc(C(F)(F)F)cc1[N+](=O)[O-]", "Potency": "inactive"}
{"compound": "CCOC(=S)S", "Potency": "inactive"}
{"compound": "CCCCCCOC(=O)c1ccccc1C(=O)OCCCCCC", "Potency": "inactive"}
{"compound": "CN(C)c1ccc(C(=O)c2ccc(N(C)C)cc2)cc1", "Potency": "inactive"}
{"compound": "CC(O)CCO", "note": "(stereo not given)", "Potency": "inactive"}
{"compound": "Cc1ccc(N)c(N)c1", "Potency": "inactive"}
{"compound": "CC(C)c1ccc(CO)cc1", "Potency": "inactive"}
